Laboratory results from ChEMBL document CHEMBL3433997, “St. Jude Leishmania screening dataset” (2016).

Columns and labels:
Format in all cases: functional
[1] = biological target: Solute carrier family 2, facilitated glucose transporter member 1 (Homo sapiens) (UniProt P11166); test: ST_JUDE_LEISH: Cytotoxicity at 2uM final concentration against transgenic Leishmania Mexicana promastigotes LmGLUT1 that are glucose transport deficient and complemented with the human glucose transporter GLUT1. Activity is measured by DNA content using SYBR green in vitro
[2] = biological target: Hexose transporter 1 (Plasmodium falciparum) (UniProt O97467); test: ST_JUDE_LEISH: Cytotoxicity at 2uM final concentration against transgenic Leishmania Mexicana promastigotes LmPfHT that are glucose transport deficient and complemented with the Plasmodium falciparum hexose transporter. Activity is measured by DNA content using SYBR green in vitro
[3] = biological target: Glucose transporter (Leishmania mexicana) (UniProt O61059); test: ST_JUDE_LEISH: Cytotoxicity at 2uM final concentration against transgenic Leishmania Mexicana promastigotes LmGT2 that are glucose transport deficient and complemented with the L. Mexicana glucose transporter 2. Activity is measured by DNA content using SYBR green in vitro

Solute carrier family 2, facilitated glucose transporter member 1 (Homo sapiens), sequence (P11166 whole entry): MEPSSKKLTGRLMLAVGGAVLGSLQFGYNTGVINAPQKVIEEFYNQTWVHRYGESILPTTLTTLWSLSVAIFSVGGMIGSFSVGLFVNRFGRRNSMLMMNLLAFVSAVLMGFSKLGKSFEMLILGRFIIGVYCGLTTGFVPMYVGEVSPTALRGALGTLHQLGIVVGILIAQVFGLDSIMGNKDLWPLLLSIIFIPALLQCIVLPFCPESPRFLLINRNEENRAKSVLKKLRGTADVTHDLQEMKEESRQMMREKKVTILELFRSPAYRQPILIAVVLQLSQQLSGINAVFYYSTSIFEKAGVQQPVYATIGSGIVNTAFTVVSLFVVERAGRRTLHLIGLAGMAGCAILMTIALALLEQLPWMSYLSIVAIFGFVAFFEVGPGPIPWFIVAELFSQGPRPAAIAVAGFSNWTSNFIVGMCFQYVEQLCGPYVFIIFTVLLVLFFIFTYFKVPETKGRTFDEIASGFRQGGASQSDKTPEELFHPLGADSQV

For `Cc1cc(CNCCCCCCCNCc2ccc(-c3ccccc3)cc2)ccc1O`, the inhibition [1] was 0.67%, the inhibition [2] was 1.76% and the inhibition [3] was 1.05%.
`O=c1c(Br)ccccc1Br` showed an inhibition [1] of 1.2%, an inhibition [2] of 3.16% and an inhibition [3] of 2.97%.
For `Cc1cc(N[C@@H](Cc2ccccc2)C(=O)NCc2cccs2)nc(NCCc2ccccn2)n1`, the inhibition [1] was 6.58%, the inhibition [2] was 3.27% and the inhibition [3] was 1.45%.
Work on `Cc1ccc2[nH]c3ccccc3c(=O)c2c1` yielded an inhibition [1] of 0.1%, an inhibition [2] of 1.92% and an inhibition [3] of 1.77%.
`CCC1(CC)C(=O)N=C(N2CCCCC2)N(C)C1=O` showed an inhibition [1] of 19%, an inhibition [2] of 14.2% and an inhibition [3] of 5.99%.
With `COc1ccc(CNCc2ccc(F)cc2)cc1-c1ccc(S(=O)(=O)NCCN2CCCC2)c(C)c1` the inhibition [1] was 2.82%, the inhibition [2] was 3.53% and the inhibition [3] was -2.85%.
`Cc1noc(C)c1-c1cccc(CNCc2ccc(-c3ccc(-c4nc5cc(F)ccc5[nH]4)cc3)cc2)c1` was tested, and the inhibition [1] was 8.14%, the inhibition [2] was 6.89% and the inhibition [3] was 3.46%.
`COc1cccc(C(=O)NCc2cccs2)c1Oc1ccccc1` gave an inhibition [1] of 13.2%, an inhibition [2] of 12.2% and an inhibition [3] of 11%.
`OCC1CCN(Cc2cccc(-c3ccc(-c4nc5cc(F)ccc5[nH]4)cc3)c2)CC1` showed an inhibition [1] of 0%, an inhibition [2] of -0.04% and an inhibition [3] of 0.27%.
`Cc1cnc(N2CCN(CC3CCN(C)CC3)CC2)nc1Oc1ccc(-n2ccnc2)cc1` was tested, and the inhibition [1] was 4.68%, the inhibition [2] was 3.96% and the inhibition [3] was 2.78%.
With `Clc1ccc(CNc2nc(NCCc3c[nH]cn3)nc(Nc3ccc4c(c3)OCO4)n2)cc1` the inhibition [1] was 2.28%, the inhibition [2] was 2.3% and the inhibition [3] was 3.66%.
`COc1ccc(CN2CCC2=O)c(OC)c1` showed an inhibition [1] of 4.12%, an inhibition [2] of 3.17% and an inhibition [3] of 3.38%.
In the case of `COc1ccc2nc3cc(Cl)ccc3c(Nc3ccc(Oc4ccc(Nc5c6ccc(Cl)cc6nc6ccc(OC)cc56)cc4)cc3)c2c1`, the inhibition [1] is reported as 1.15%, the inhibition [2] is reported as 1.19% and the inhibition [3] is reported as 1.3%.
Compound `Cc1nc(C)c(-c2ccc(Oc3ccc([S+](C)[O-])cc3)cc2)c(O)c1Br` (centres undefined) has an inhibition [1] of 3.66%, an inhibition [2] of 3.7% and an inhibition [3] of 3.99%.
For `Cc1ccc(C(=O)Nc2ccc(F)cc2)cc1-c1nc(NC2CC(C)(C)NC(C)(C)C2)nc2c1ccc(=O)n2-c1c(F)cccc1F`, the inhibition [1] was 4.77%, the inhibition [2] was 3.62% and the inhibition [3] was 2.81%.
For `Oc1ccc(Cl)cc1CN1CCCC(COC(c2ccc(F)cc2)c2ccc(F)cc2)C1` (centres undefined), the inhibition [1] was 0.85%, the inhibition [2] was 1.7% and the inhibition [3] was -2.44%.
For `CN1C(C)(C)CC(NC(=O)c2ccc(-c3cc4cc(Cl)c(Cl)cc4[nH]3)o2)CC1(C)C`, the inhibition [1] was 4.77%, the inhibition [2] was 4.2% and the inhibition [3] was 6.1%.
`Brc1cc(Br)c2c(c1)C(NCCCNC1CCNc3c(Br)cc(Br)cc31)CCN2` (centres undefined) showed an inhibition [1] of 1.08%, an inhibition [2] of 0.89% and an inhibition [3] of 0.34%.
`CCOc1cc(C(=O)NCCN2CCCCC2)ccc1-c1nc2cc(Cl)ccc2[nH]1` was tested, and the inhibition [1] was 1.06%, the inhibition [2] was 1.42% and the inhibition [3] was 2.06%.
For `Cc1cc(N2CCCC2)nc(Nc2ccc(NC(=O)Cc3ccccc3)cc2)n1`, the inhibition [1] was 88.4%, the inhibition [2] was 95.2% and the inhibition [3] was 72.3%.
For `Cc1ccc(CN2CCN(CC(O)COc3ccc4c(c3)CCC4)CC2)cc1` (centres undefined), the inhibition [1] was -0.73%, the inhibition [2] was 0.88% and the inhibition [3] was -0.29%.
`Cc1cc(NC(=O)c2cc(Br)ccc2Cl)n(-c2nc(C)c(C)c(=O)[nH]2)n1` was tested, and the inhibition [1] was -1.92%, the inhibition [2] was -1.98% and the inhibition [3] was -4.55%.
`COc1ccc(CN2CCC(NCc3cccc([N+](=O)[O-])c3)CC2)cc1` gave an inhibition [1] of 5.28%, an inhibition [2] of 7.16% and an inhibition [3] of 6.36%.
`COc1ccc(CNCc2ccccc2)cc1-c1ccc(S(=O)(=O)NCCN2CCCC2)c(C)c1` gave an inhibition [1] of 3.15%, an inhibition [2] of -0.54% and an inhibition [3] of 2.34%.
With `Cc1[nH]c(C)c(-c2ccc(-c3ccc(Cl)cc3)nc2)c(=O)c1Cl` the inhibition [1] was 0.56%, the inhibition [2] was 1.71% and the inhibition [3] was -0.19%.
Work on `CNCCNCc1cccc(-c2ccc(-c3nc4ccccc4[nH]3)cc2)c1` yielded an inhibition [1] of -1.56%, an inhibition [2] of 0.67% and an inhibition [3] of -0.51%.
`O=C(/C=C/c1ccc(Cl)c(Cl)c1)N1CCC(CCN2CCc3[nH]c4ccccc4c3C2)CC1` gave an inhibition [1] of 12.4%, an inhibition [2] of 5.55% and an inhibition [3] of 4.33%.
`CC1CN(c2ccc(C(=O)NCC3CC3)cc2NC(=O)OCc2ccccc2)CC(C)O1` (centres undefined) was tested, and the inhibition [1] was 0.19%, the inhibition [2] was 0.86% and the inhibition [3] was -0.78%.
Compound `Cc1nnsc1C(=O)Nc1cccc(-c2cccc(-c3nc4ccccc4[nH]3)c2)c1` has an inhibition [1] of -1.84%, an inhibition [2] of 0.03% and an inhibition [3] of -2.07%.
Compound `O=C(NCCCN1CCC(N2CCCCC2)CC1)C1=Cc2cc(Br)ccc2OC1` has an inhibition [1] of 1.4%, an inhibition [2] of 2.63% and an inhibition [3] of 0.26%.
For `Cc1ccc(Nc2nc3cc(Nc4ccnc(Nc5cccc(CS(C)(=O)=O)c5)n4)ccc3o2)cc1`, the inhibition [1] was 4.03%, the inhibition [2] was 2.49% and the inhibition [3] was 0.38%.
Work on `Cc1nc(-c2ccc(-c3ccc(C(=O)Nc4ccc(I)c(OCCN5CCCC5)c4)cc3)c(C)c2)no1` yielded an inhibition [1] of 3.85%, an inhibition [2] of 3.48% and an inhibition [3] of 1.38%.
`O=C(NCC1CCC(C(=O)NCc2cccc(C(F)(F)F)c2)CC1)c1ccc(O)c(-c2ccc(Cl)c(Cl)c2)c1` (centres undefined) was tested, and the inhibition [1] was 0.99%, the inhibition [2] was 2.82% and the inhibition [3] was 2.98%.
For `Cc1cc(=O)c(-c2ccc(Oc3ccc(Cl)cc3Cl)cc2)c(C)[nH]1`, the inhibition [1] was 2.15%, the inhibition [2] was 3.32% and the inhibition [3] was 1.9%.
`CCOc1ccc2nc3cc(NC(=O)c4ccco4)ccc3c(N)c2c1` gave an inhibition [1] of 3.66%, an inhibition [2] of 3.27% and an inhibition [3] of 2.78%.
`COc1ccc2[nH]c(C)cc(=NN=Cc3ccccc3Cl)c2c1` gave an inhibition [1] of 5.14%, an inhibition [2] of 5.23% and an inhibition [3] of 1.92%.
Compound `COc1cccc2c(N/N=C/c3ccc([N+](=O)[O-])cc3)ccnc12` has an inhibition [1] of 11.3%, an inhibition [2] of 6.04% and an inhibition [3] of 1.25%.
Compound `CC(C)(C)C1CCC(CC2=C(C(=O)O)c3ccccc3C2=O)CC1` (centres undefined) has an inhibition [1] of 1.16%, an inhibition [2] of 0.47% and an inhibition [3] of -1.33%.
In the case of `COc1cccc(C(=O)NCCc2cccc(Cl)c2)c1Oc1ccccc1`, the inhibition [1] is reported as 1.18%, the inhibition [2] is reported as 2.48% and the inhibition [3] is reported as 1.65%.
In the case of `CCCCNCc1ccc(-c2nc(CN(CCCn3ccnc3)C(=O)C3COc4ccccc4O3)cs2)cc1` (centres undefined), the inhibition [1] is reported as 0.43%, the inhibition [2] is reported as 4.78% and the inhibition [3] is reported as -0.46%.
Compound `Nc1ncc(-c2ccsc2)c2ccc(-c3cc(NCc4ccccc4)ncn3)cc12` has an inhibition [1] of 10.1%, an inhibition [2] of 8.31% and an inhibition [3] of 7.39%.
`CC(C)NCc1ccc(-c2ccc(NC(=O)c3ccc(Cl)cc3)cc2)cc1` gave an inhibition [1] of 19.7%, an inhibition [2] of 16.2% and an inhibition [3] of 16.1%.
`COc1cc2ncnc(Nc3ccc(OC(F)(F)c4ccccc4)cc3)c2cc1OC` was tested, and the inhibition [1] was 9.55%, the inhibition [2] was 10.8% and the inhibition [3] was 7.93%.
For `OCc1ccc(-c2cncc(Nc3ccc(F)c(Cl)c3)c2)cc1`, the inhibition [1] was 3.7%, the inhibition [2] was 4.21% and the inhibition [3] was 1.04%.
For `CCN1CCN(CCCNc2c3ccccc3nc3ccccc23)CC1`, the inhibition [1] was 65.5%, the inhibition [2] was 55.3% and the inhibition [3] was 39.1%.
`COc1cc(C(F)(F)F)c2cc(CNCCCNc3nc4ccccc4[nH]3)[nH]c2c1` showed an inhibition [1] of 1.29%, an inhibition [2] of 2.11% and an inhibition [3] of 2.95%.
`O=C1Nc2ccc3ncccc3c2/C1=C/Nc1ccc(N2CCN(CCO)CC2)cc1` gave an inhibition [1] of 2.74%, an inhibition [2] of 2.28% and an inhibition [3] of 2.47%.
`N=c1n(CCN2CCCCC2)c2ccccc2n1CC(O)c1ccc(Cl)c(Cl)c1` (centres undefined) showed an inhibition [1] of 1.22%, an inhibition [2] of -0.46% and an inhibition [3] of 1.58%.
`Cc1onc(-c2c(Cl)cccc2Cl)c1C(=O)N1CCc2cc3nccc(N4CCN5CCC[C@H]5C4)c3cc21` was tested, and the inhibition [1] was 3.46%, the inhibition [2] was 4.46% and the inhibition [3] was 5.26%.
`CCOc1ccc2c(=NN=Cc3ccc(OC)c(OC)c3)cc(C)[nH]c2c1` showed an inhibition [1] of 4.95%, an inhibition [2] of 3.84% and an inhibition [3] of -0.04%.
`CCCCN(CCCC)/C(=N/c1cccc(Cl)c1Cl)Nc1ccc(C#N)cc1O` showed an inhibition [1] of 3.21%, an inhibition [2] of 2.13% and an inhibition [3] of -4.06%.
`O=C(Nc1ccc(Cl)cc1)c1cc(Cl)cc2nc(C(F)(F)F)[nH]c12` showed an inhibition [1] of 9.28%, an inhibition [2] of 15% and an inhibition [3] of 9.44%.
Work on `CC(C)CNCc1cccc(-c2ccc(CNc3ccc4ncccc4c3)cc2)c1` yielded an inhibition [1] of 1.45%, an inhibition [2] of 1.19% and an inhibition [3] of -0.62%.
Work on `O=C(NCc1ccc(C(F)(F)F)cc1)c1cccc(-c2nnc(-c3cccc(-c4cncnc4)c3)o2)c1` yielded an inhibition [1] of 9.91%, an inhibition [2] of 4.62% and an inhibition [3] of 4.68%.
Work on `CN(C)CC1CCCN1Cc1ccccc1-c1cnn(C)c(=O)c1Oc1ccc(F)cc1` (centres undefined) yielded an inhibition [1] of 5.23%, an inhibition [2] of 4.08% and an inhibition [3] of 4.45%.
Compound `COc1ccc(CNC2CCN(C)CC2)cc1-c1ccc(S(=O)(=O)NCCc2ccccn2)c(C)c1` has an inhibition [1] of 4.11%, an inhibition [2] of 1.98% and an inhibition [3] of 1.53%.
Work on `CC1(C)CNCc2cc(NC(=O)/C=C/c3ccc(Cl)cc3)ccc21` yielded an inhibition [1] of 0.41%, an inhibition [2] of -2.52% and an inhibition [3] of 2.38%.
For `Cc1nc(C)c(-c2ccc(Oc3ccc(OC(F)(F)F)cc3)cc2)c(OC(=O)c2ccc(CN(C)C)cc2)c1Cl`, the inhibition [1] was 10.9%, the inhibition [2] was 8.12% and the inhibition [3] was 8.96%.
In the case of `CCCC/C=C(\Cl)c1ccc(O)c2c1C[C@H]1C[C@H]3[C@H](N(C)C)C(O)=C(C(N)=O)C(=O)[C@@]3(O)C(O)=C1C2=O`, the inhibition [1] is reported as -0.21%, the inhibition [2] is reported as -1.57% and the inhibition [3] is reported as 0.16%.
`COc1ccc(Nc2ncc(OC)c(Nc3ccccc3C(N)=O)n2)cc1N1CCN(C)CC1` was tested, and the inhibition [1] was 17.6%, the inhibition [2] was 21.9% and the inhibition [3] was 7.83%.
Compound `CC(C)n1nc(C(=O)N2CCN(c3ccccc3)CC2)c2ccccc2c1=O` has an inhibition [1] of 1.27%, an inhibition [2] of -0.42% and an inhibition [3] of -0.69%.
`SC(=Nc1ccc2c(c1)OCCO2)NN=Cc1ccccn1` gave an inhibition [1] of -0.28%, an inhibition [2] of -0.16% and an inhibition [3] of 8.54%.
Compound `COc1ccccc1C1CCN(Cc2csc(NC(=O)c3ccc(-c4ccc(C(F)(F)F)cc4)cc3)n2)CC1` has an inhibition [1] of 7.33%, an inhibition [2] of 6.58% and an inhibition [3] of 3.56%.
